Where a name gives a salt, the structure may show the parent alone.

The text below walks through data of the supplement of paper PMC7184167.

The experiment deals with replication-induced senescent mouse newborn dermal fibroblasts (NBF). The experiment in a line: relative cell viability of senescent cells (fraction); higher = less killing of senescent cells. As to conditions: 1 µM; 3 days. The protocol: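 Replication-induced senescent newborn mouse skin fibroblasts (NBFs) in 24-well plates were treated with a Selleck FDA-approved drug library at 1 µM for 3 days.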
Compound `Cc1cn([C@H]2C=C[C@@H](CO)O2)c(=O)[nH]c1=O` [Stavudine (d4T)] had a relative cell viability of 0.893.

Consider `Nc1nc2c(ncn2COCCO)c(=O)[nH]1` [Aciclovir], for which the relative cell viability is 1.06.

On to `Cc1cnc(NC(=O)C2=C(O)c3ccccc3S(=O)(=O)N2C)s1` [Meloxicam], for which the relative cell viability worked out at 1.17.

In the case of `CCN(CC)CCNC(=O)c1c(C)[nH]c(/C=C2\C(=O)Nc3ccc(F)cc32)c1C` [Sunitinib Malate], the relative cell viability is 1.1.

In turn, `C[C@@H](c1ncncc1F)[C@](O)(Cn1cncn1)c1ccc(F)cc1F` [Voriconazole] displayed a relative cell viability of 0.928.

For the compound `COc1ccc([C@]2(C#N)CC[C@@H](C(=O)O)CC2)cc1OC1CCCC1` [Cilomilast], the relative cell viability was 0.332.

Take `COc1cnc(NS(=O)(=O)c2ccc(N)cc2)nc1` [Sulfameter]: the relative cell viability amounted to 0.763.

As for `CC1COc2c(N3CCN(C)CC3)c(F)cc3c(=O)c(C(=O)O)cn1c23` (stereo not given) [Ofloxacin], the relative cell viability is 1.

The compound `O=C(O)c1ccc(-n2nc(-c3ccccc3O)nc2-c2ccccc2O)cc1` [Deferasirox] gave a relative cell viability of 1.07.

In turn, `Nc1ccc(O)c(C(=O)O)c1` [Mesalamine] came in with a relative cell viability of 0.351.

Compound `CN(Cc1cnc2nc(N)nc(N)c2n1)c1ccc(C(=O)N[C@@H](CCC(=O)O)C(=O)O)cc1` [Methotrexate] had a relative cell viability of 0.692.

As to `CC(C)OC(=O)C(C)(C)Oc1ccc(C(=O)c2ccc(Cl)cc2)cc1` [Fenofibrate], the relative cell viability came to 1.06.

On to `Oc1ccc(OCc2ccccc2)cc1` [Monobenzone], for which the relative cell viability was 0.981.

`Cc1cc(Nc2cc(N3CCN(C)CC3)nc(Sc3ccc(NC(=O)C4CC4)cc3)n2)n[nH]1` [Tozasertib (VX-680, MK-0457)]: the relative cell viability was 0.364.

`OCCN(CCO)c1nc(N2CCCCC2)c2nc(N(CCO)CCO)nc(N3CCCCC3)c2n1` [Dipyridamole]: the relative cell viability was 1.

Compound `CC1(C)O[C@@H]2[C@@H](CO[C@@]3(COS(N)(=O)=O)OC(C)(C)O[C@@H]23)O1` [Topiramate] had a relative cell viability of 0.921.

Regarding `CN(C/C=C/C#CC(C)(C)C)Cc1cccc2ccccc12` [Terbinafine], the relative cell viability came out at 0.403.

Turning to `Cn1c(=O)c2nc[nH]c2n(C)c1=O` [Theophylline], the relative cell viability turned out to be 0.828.

`Oc1c(Cl)cc(Cl)c2cccnc12` [Chloroxine] showed a relative cell viability of 0.982.

In turn, `O=C(N[C@H](CO)[C@H](O)c1ccc([N+](=O)[O-])cc1)C(Cl)Cl` [Chloramphenicol] came in with a relative cell viability of 0.706.

Turning to `CCCOc1ccc(C(=O)OCCN(CC)CC)cc1N` [Proparacaine HCl], the relative cell viability was 0.992.

`CCN(CCO)CCCOc1ccc2c(Nc3cc(CC(=O)Nc4cccc(F)c4)[nH]n3)ncnc2c1` [Barasertib (AZD1152-HQPA)] yielded a relative cell viability of 1.

As to `COc1cc2nc(N3CCN(C(=O)c4ccco4)CC3)nc(N)c2cc1OC` [Prazosin HCl], the relative cell viability came to 0.927.

The compound `Cc1ccc(C)c(OCCCC(C)(C)C(=O)O)c1` [Gemfibrozil] displayed a relative cell viability of 1.02.

For the compound `CC(C)NCC(O)COc1ccc(CCOCC2CC2)cc1` (stereo not given) [Betaxolol HCl], the relative cell viability was found to be 1.1.

For `COC(=O)Nc1nc2cc([S+]([O-])c3ccccc3)ccc2[nH]1` (stereo not given) [Oxfendazole], the relative cell viability was 1.04.

In turn, `C[C@H]1C[C@H]2[C@@H]3CCC4=CC(=O)C=C[C@]4(C)[C@@]3(F)[C@@H](O)C[C@]2(C)[C@@]1(O)C(=O)CO` [Betamethasone] displayed a relative cell viability of 0.229.

The compound `CN(C)CCOc1ccc(/C(=C(/CCCl)c2ccccc2)c2ccccc2)cc1` [Toremifene Citrate] returned a relative cell viability of 0.956.

The compound `C#Cc1cccc(Nc2ncnc3cc(OCCOC)c(OCCOC)cc23)c1` [Erlotinib HCl (OSI-744)] came in with a relative cell viability of 0.672.

As to `Cc1cnc(C(=O)O)c[n+]1[O-]` [Acipimox], the relative cell viability came to 0.938.

Compound `C[C@]12CC[C@@H]3c4ccc(O)cc4CC[C@H]3[C@@H]1CC[C@@H]2O` [Estradiol] came in with a relative cell viability of 1.13.

In turn, `CN(C)CCc1c[nH]c2ccc(C[C@H]3COC(=O)N3)cc12` [Zolmitriptan] had a relative cell viability of 0.999.

`COc1ccc2[nH]cc(CCNC(C)=O)c2c1` [Melatonin]: the relative cell viability is 1.05.

For `COc1ccc2[nH]c([S@@+]([O-])Cc3ncc(C)c(OC)c3C)nc2c1` [NEXIUM (esomeprazole magnesium)], the relative cell viability is 1.07.

As for `NCCCCCC(=O)O` [(6-)ε-Aminocaproic acid], the relative cell viability stood at 0.983.

The compound `CC(C)[C@H](N)C(=O)OCCOCn1cnc2c(=O)nc(N)[nH]c21` [Valaciclovir HCl] yielded a relative cell viability of 0.909.

Regarding `O=S(=O)(c1cccc2cnccc12)N1CCCNCC1` [Fasudil (HA-1077) HCl], the relative cell viability turned out to be 1.14.

In turn, `CC(=O)Nc1ccc(O)cc1` [Acetaminophen] registered a relative cell viability of 0.803.

On to `O=c1[nH]c(=O)n([C@H]2C[C@H](O)[C@@H](CO)O2)cc1C(F)(F)F` [Trifluridine], for which the relative cell viability was 0.971.

Turning to `Nc1nc(F)nc2c1ncn2[C@@H]1O[C@H](CO)[C@@H](O)[C@@H]1O` [Fludarabine], the relative cell viability is 0.0671.
